Dicer inh: blocks human Dicer maturation of pre-miR-21; cat-ELCCA pre-miR-21 Dicer processing, chemiluminescence; stronger effect = higher value; 6% of 47,000 active; Q9UPY3; z-score at 25 µM; in the data active = z-score above about 3, passing the limit was not always enough;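 also: plate controls were vehicle for no effect and no enzyme for full effect; higher signal means more uncleaved substrate so more Dicer inhibition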
Active calls of the source: *. The entries come from a sample that favours hits as a whole.

SMILES	Dicer inh
Cc1ccc(CN2C(=O)c3oc4ccc(F)cc4c(=O)c3C2c2cccc(O)c2)cc1 (stereo not given)	1.8
O=C(O)c1ccc(-c2n[nH]c(=O)c3ccccc23)cc1	-6.5
Cc1cc(/C=N\Nc2c(Cl)cc(Cl)cc2C(F)(F)F)c2c(C)ccc(C(C)C)cc1-2	1.1
CCN(CC)CCn1c(-c2ccc(OC)cc2)nc(=S)c2c1CC(C)(C)OC2	0.56
CCCCCn1c(NCCO)nc2c1c(=O)[nH]c(=O)n2C	3.6*
CCN(CC)CCn1c2ccccc2n2cc(C)nc12	0.75
Cc1ccc(NC(=O)c2ccc([N+](=O)[O-])o2)nc1	1.4
CCCCN1C(=O)C(O)(CC(=O)c2ccc3c(c2)OCCO3)c2cc(Br)ccc21 (stereo not given)	0.54
Cc1nn(-c2ccccc2)cc1/C=N/NC(=O)Cn1nc(-c2ccccc2)c(-c2ccccc2)c(C#N)c1=O	-1.6
Cc1cc(C)c(NS(=O)(=O)c2cc([N+](=O)[O-])ccc2C)c(C)c1	0.22
CC(=O)N[C@H]1[C@@H](OCc2ccccc2)O[C@@H]2COC(c3ccccc3)O[C@H]2[C@@H]1O[C@H](C)C(=O)O (stereo not given in full)	-0.31
C/C(COc1ccc(-c2csnn2)cc1)=N\Nc1ccccc1	0.85
C#CCSc1n[nH]c(=O)n1-c1cccc(Cl)c1	-0.61
O=C1NCCCC1C(=O)N1CCN(C(=O)c2ccco2)CC1 (stereo not given)	-1.3
CCC(C)N1CC23C=CC(O2)C(C(=O)OC(C)C)C3C1=O (stereo not given)	0.83
COc1ccc(NC2=CC(=O)CC(C)(C)C2)c(OC)c1	-1.6
O=C1Nc2ccccc2/C1=C/c1cnc(-c2ccccc2)[nH]1	3.3*
Cn1cnc([N+](=O)[O-])c1Sc1nccc(-c2cccs2)n1	-0.1
COc1ccc2c(c1)c(C(=O)CN(C)C)c(C)n2C	4.7*
O=C1CC(Nc2ccc(N3CCCCC3)cc2)C(=O)N1c1ccccc1F (stereo not given)	3.3*
